Data from PubChem BioAssay.
The source made the active and inactive calls.

How the values were obtained:
[1] = small molecules captured by biotinylated probe aFSTL3 – biochemical, small-molecule microarray, fluorescence 635/667, stem cell growth factor project, primary screen (AID 1064); conditions: higher = more signal;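 further: measures binding of the biotinylated anti-FSTL3 antibody to printed compounds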
[2] = binders from COS7 lysate, DM2A8 probe, primary screen, torsin A project, cell lysate, small-molecule microarray, fluorescence 635/667 (AID 1065); conditions: higher = more signal, COS7 lysate expressing mutant human TOR1A
[3] = small molecules captured by biotinylated probe aFGF2 – biochemical, small-molecule microarray, fluorescence 635/667, stem cell growth factor project, primary screen (AID 1067); conditions: higher = more signal;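 further: measures binding of biotinylated aFGF2 protein to printed compounds on slides; z-score merges feature fluorescence and signal-to-noise across triplicate slides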
[4] = small molecules captured by biotinylated probe aFGF10 – biochemical, small-molecule microarray, fluorescence 635/667, stem cell growth factor project, primary screen (AID 1071); conditions: higher = more signal;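 further: score merges 667 nm spot intensity and signal to noise from triplicate slides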
[5] = target: Neurogenic locus notch homolog protein 2 (Homo sapiens) (UniProt Q04721); test: small molecules binding Notch2 protein – biochemical, small-molecule microarray, 635 nm fluorescence, stem cell growth factors, primary screen (AID 1073); conditions: higher = more signal
Sequence of Neurogenic locus notch homolog protein 2 (Homo sapiens) (Q04721 whole entry, looked up, canonical isoform): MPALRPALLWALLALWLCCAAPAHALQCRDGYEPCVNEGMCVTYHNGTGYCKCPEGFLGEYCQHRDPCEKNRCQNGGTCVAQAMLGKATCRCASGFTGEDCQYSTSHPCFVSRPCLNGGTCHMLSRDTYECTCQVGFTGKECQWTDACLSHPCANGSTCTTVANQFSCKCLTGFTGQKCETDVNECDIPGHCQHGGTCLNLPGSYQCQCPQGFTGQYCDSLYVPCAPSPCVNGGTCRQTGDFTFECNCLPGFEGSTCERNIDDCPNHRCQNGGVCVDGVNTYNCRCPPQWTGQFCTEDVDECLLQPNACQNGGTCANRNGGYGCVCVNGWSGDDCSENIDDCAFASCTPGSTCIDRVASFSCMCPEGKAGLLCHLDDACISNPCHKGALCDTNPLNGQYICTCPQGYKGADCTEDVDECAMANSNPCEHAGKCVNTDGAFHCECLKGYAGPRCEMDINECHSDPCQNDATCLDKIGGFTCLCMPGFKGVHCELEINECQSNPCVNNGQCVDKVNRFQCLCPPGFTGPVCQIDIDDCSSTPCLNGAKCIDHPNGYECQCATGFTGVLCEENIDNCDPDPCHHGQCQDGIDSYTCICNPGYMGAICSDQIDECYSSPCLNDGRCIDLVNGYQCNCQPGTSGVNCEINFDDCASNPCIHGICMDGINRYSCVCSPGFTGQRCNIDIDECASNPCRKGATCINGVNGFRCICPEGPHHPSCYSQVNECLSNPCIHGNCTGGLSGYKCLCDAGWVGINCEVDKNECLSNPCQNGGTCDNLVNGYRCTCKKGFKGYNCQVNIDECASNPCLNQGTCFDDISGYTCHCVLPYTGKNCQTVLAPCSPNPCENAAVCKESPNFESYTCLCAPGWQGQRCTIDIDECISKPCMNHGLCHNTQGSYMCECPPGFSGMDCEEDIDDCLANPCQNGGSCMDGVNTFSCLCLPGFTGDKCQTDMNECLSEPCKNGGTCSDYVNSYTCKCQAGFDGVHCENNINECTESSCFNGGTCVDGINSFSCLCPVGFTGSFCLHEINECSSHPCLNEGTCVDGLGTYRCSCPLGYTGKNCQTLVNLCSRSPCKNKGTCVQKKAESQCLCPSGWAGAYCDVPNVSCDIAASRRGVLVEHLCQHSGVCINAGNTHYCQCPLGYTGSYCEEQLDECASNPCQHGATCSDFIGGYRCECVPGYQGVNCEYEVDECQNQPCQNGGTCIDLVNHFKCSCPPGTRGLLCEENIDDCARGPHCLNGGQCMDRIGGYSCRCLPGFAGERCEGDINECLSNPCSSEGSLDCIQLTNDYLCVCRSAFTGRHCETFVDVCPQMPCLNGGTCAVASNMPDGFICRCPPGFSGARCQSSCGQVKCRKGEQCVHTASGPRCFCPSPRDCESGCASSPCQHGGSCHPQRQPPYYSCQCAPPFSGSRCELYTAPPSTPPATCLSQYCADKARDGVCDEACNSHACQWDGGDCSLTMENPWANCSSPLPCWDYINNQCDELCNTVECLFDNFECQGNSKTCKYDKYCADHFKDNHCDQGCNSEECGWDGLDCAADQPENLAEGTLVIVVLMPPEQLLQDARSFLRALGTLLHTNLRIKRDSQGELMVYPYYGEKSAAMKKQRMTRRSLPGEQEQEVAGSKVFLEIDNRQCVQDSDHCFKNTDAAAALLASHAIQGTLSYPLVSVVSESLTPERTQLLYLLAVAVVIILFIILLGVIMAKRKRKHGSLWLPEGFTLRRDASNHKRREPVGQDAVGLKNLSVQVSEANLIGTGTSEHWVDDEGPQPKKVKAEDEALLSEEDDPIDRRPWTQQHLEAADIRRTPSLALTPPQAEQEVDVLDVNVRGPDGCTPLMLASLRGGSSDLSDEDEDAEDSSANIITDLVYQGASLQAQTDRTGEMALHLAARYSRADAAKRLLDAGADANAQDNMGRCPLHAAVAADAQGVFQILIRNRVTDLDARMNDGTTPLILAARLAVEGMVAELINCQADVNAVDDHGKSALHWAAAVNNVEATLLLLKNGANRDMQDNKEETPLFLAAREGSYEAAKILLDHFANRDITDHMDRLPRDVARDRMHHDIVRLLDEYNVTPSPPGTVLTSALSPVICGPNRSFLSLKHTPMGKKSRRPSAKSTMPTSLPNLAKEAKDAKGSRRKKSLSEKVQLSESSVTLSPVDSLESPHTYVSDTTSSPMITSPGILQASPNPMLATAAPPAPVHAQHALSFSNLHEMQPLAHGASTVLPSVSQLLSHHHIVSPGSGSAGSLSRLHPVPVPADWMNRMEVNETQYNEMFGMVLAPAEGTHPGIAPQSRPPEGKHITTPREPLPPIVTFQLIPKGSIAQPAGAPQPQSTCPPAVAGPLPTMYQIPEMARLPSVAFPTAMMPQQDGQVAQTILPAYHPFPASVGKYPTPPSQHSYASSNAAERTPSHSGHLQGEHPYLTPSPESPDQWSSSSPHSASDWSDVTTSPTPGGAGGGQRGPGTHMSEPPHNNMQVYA

[6] = target: Pro-neuregulin-1, membrane-bound isoform (Homo sapiens) (UniProt Q02297); test: small molecules binding neuregulin-1 protein – biochemical, small-molecule microarray, fluorescence 635/667, psychiatric disease protein project, primary screen (AID 1075); conditions: NRG1 binding, 635 nm fluorescence, higher = more signal;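 further: score combines 667 nm spot fluorescence with signal to noise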
[7] = tested on: Neuregulin-1 EGF-like domain; test: small molecules binding NRG1 EGF domain – biochemical, small-molecule microarray, 635 nm fluorescence, primary screen (AID 1081); conditions: higher = more signal;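 further: binding of the protein to compounds printed on small-molecule microarray slides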
[8] = FRG1 expression reporter modulators in myotubes – cell-based, C2C12 myotubes, firefly/Renilla luciferase, luminescence, FRG1 inhibition for FSHD, primary screen (AID 1084); conditions: FRG1 promoter luciferase, higher = more signal, called active from +8 up or from −8 down
[9] = small molecules captured by biotinylated probe aFST – biochemical, small-molecule microarray, fluorescence 635/667, stem cell growth factor project, primary screen (AID 1086); conditions: higher = more signal;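 further: score merges 667 nm fluorescence with signal-to-noise of each printed compound spot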
[10] = binders of probe aHhip on microarray, primary screen, stem cell growth factor project, biochemical, small-molecule microarray, fluorescence 635/667 (AID 1087); conditions: higher = more signal;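 further: score merges spot fluorescence at 667nm with spot signal to noise ratio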
[11] = tested on: PRMT1 (protein arginine N-methyltransferase 1); test: small molecules binding arginine methyltransferase PRMT1 – biochemical, small-molecule microarray, 635 nm fluorescence, primary screen (AID 1088); conditions: higher = more signal;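 further: binding of Prmt1 protein to compounds spotted on small-molecule microarray slides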
[12] = growth effects on S. cerevisiae YJM789 – YJM789 clinical isolate, OD600, 24 h, basal, primary screen (AID 1089); conditions: higher = more signal, called active from +8 up or from −8 down;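 further: growth of clinical yeast isolate S. cerevisiae YJM 789 seeded 1000 cells per well; test concentration not given here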
[13] = S. pombe growth modifiers, basal conditions – strain 972, OD600, 24 h, no modulator, primary screen (AID 1090);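 further: basal condition with compound alone and no growth modifier present; test concentration not given here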; conditions: S. pombe 972 growth, higher = more signal, called active from +8 up or from −8 down
[14] = budding yeast growth modifiers under rapamycin – strain BY4716, OD600, 96 h, primary screen (AID 1091); further: test concentration not given here; conditions: S. cerevisiae BY4716 + rapamycin, higher = more signal, called active from +8 up or from −8 down
[15] = target: Torsin-1A-interacting protein 2 (Homo sapiens) (UniProt Q8NFQ8); test: small molecules binding lysate-expressed LULL1 – cell lysate, human LULL1 lysate, 635/667 nm fluorescence, primary screen (AID 1092); conditions: small-molecule microarray, hLULL1 lysate binding, 635 nm fluorescence; higher = more signal;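 further: probe is lysate of COS7 cells overexpressing human LULL1; score merges per-feature 667 nm fluorescence with signal-to-noise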
[16] = optical density change of DRC41 E. coli – strain DRC41, OD650, 24 h, E. coli filamentation project, primary screen (AID 1093);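 further: MC1000 strain lacking acrAB efflux and sulA so SOS filamentation is blocked; test concentration not given here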; conditions: E. coli DRC41 growth, higher = more signal, called active from +8 up or from −8 down
[17] = probe aLefty2 binding to arrayed compounds – biochemical, biotinylated probe, 635/667 nm fluorescence, primary screen (AID 1094); conditions: small-molecule microarray, higher = more signal;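 further: score merges spot fluorescence near 667 nm with spot signal-to-noise ratio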
[18] = tested on: Noggin (protein binding on small-molecule microarray); test: small molecules binding Noggin protein – biochemical, 635/667 nm fluorescence, primary screen (AID 1095); conditions: 635 nm fluorescence, higher = more signal;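 further: score merges 667 nm feature fluorescence with signal to noise over triplicate slides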
[19] = target: Neurogenic locus notch homolog protein 3 (Homo sapiens) (UniProt Q9UM47); test: small molecules binding NOTCH3 protein – biochemical, 635/667 nm fluorescence, primary screen (AID 1096); conditions: small-molecule microarray, 635 nm fluorescence, higher = more signal
Sequence of Neurogenic locus notch homolog protein 3 (Homo sapiens) (Q9UM47 whole entry, looked up): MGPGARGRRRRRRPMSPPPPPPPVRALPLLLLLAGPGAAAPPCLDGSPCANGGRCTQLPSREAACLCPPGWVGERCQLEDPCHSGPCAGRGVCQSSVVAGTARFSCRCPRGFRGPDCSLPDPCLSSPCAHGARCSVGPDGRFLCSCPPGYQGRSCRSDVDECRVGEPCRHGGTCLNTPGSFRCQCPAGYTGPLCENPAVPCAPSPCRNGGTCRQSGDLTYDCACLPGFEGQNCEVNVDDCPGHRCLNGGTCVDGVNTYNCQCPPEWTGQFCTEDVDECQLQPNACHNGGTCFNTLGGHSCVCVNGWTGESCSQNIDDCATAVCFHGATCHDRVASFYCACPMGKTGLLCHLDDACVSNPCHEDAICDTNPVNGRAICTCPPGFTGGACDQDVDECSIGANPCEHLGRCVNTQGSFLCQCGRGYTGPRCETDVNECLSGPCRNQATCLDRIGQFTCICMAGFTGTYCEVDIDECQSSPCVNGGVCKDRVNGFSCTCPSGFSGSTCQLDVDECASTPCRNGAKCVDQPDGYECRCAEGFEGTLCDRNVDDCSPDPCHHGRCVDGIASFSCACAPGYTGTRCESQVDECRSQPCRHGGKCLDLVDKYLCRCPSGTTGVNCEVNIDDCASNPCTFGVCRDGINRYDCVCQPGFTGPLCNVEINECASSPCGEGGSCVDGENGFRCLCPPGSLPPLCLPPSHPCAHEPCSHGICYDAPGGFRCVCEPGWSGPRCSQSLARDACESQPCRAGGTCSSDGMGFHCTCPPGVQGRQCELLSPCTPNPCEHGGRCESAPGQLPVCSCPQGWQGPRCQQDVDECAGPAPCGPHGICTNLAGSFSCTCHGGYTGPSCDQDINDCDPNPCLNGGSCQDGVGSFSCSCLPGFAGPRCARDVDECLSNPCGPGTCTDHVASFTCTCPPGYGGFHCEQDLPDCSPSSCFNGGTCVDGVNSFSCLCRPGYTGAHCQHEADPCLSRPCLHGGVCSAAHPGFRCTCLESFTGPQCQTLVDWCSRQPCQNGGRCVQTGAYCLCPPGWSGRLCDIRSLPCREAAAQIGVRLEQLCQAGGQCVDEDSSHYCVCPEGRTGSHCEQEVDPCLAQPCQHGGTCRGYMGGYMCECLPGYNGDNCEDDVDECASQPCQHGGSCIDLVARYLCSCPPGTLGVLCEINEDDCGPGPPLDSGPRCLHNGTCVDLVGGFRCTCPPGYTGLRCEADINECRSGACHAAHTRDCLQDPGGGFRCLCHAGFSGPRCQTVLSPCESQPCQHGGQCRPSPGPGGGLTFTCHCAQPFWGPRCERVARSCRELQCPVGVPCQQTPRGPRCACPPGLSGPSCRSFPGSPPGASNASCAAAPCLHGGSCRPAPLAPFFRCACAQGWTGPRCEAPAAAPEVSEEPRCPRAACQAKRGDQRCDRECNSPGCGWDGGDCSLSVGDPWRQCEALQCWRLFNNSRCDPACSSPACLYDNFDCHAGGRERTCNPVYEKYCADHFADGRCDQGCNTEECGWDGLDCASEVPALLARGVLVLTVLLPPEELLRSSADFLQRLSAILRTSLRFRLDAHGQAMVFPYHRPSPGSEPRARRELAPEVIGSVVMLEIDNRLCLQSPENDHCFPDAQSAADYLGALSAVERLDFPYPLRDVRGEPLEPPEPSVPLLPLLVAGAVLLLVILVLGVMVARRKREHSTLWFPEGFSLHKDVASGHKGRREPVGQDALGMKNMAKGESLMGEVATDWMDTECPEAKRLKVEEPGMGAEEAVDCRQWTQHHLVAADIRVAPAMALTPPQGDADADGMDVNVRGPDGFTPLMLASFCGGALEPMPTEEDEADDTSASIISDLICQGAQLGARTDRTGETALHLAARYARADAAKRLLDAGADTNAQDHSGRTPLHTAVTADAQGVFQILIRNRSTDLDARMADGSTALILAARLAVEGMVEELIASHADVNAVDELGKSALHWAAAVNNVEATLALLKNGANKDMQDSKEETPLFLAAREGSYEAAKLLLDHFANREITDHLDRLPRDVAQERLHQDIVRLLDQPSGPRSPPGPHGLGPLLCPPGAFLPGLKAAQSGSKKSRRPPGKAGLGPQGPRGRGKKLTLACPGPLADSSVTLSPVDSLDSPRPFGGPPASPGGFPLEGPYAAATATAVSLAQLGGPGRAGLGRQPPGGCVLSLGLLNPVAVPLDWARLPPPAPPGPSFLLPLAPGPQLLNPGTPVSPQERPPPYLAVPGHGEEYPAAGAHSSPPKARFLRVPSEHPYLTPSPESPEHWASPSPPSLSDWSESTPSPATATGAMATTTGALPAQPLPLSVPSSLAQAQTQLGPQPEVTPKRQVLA

[20] = probe aEGFR binding to arrayed compounds – biochemical, biotinylated probe, 635/667 nm fluorescence, primary screen (AID 1097); conditions: small-molecule microarray, higher = more signal;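 further: probe is a biotinylated anti-EGFR antibody binding compounds printed on slides; score combines fluorescence near 667 nm and signal to noise of each spot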

| SMILES | composite z-score [1] | composite z-score [2] | composite z-score [3] | composite z-score [4] | composite z-score [5] | composite z-score [6] | composite z-score [7] | z-score [8] | composite z-score [9] | composite z-score [10] | composite z-score [11] | z-score [12] | z-score [13] | z-score [14] | composite z-score [15] | z-score [16] | composite z-score [17] | composite z-score [18] | composite z-score [19] | composite z-score [20] |
| --- | --- | --- | --- | --- | --- | --- | --- | --- | --- | --- | --- | --- | --- | --- | --- | --- | --- | --- | --- | --- |
| CCCCC(=C=CC[C@@H](O)c1ccc(OCCO)cc1)C[C@@H](O)c1cc(Cl)cc(Cl)c1O | -0.12 | 0.0464 | -0.0924 | 0.458 | -0.0054 | 1.26 | 0.597 | -2.98 (inactive) | 0.0049 | 0.0007 | 0.21 | -2.58 (inactive) | -6.3 (inactive) | -1.39 (inactive) | 1.36 | 1.97 (inactive) | -0.057 | 0.988 | -0.174 | 0.24 |
| CC(C)(C)OC(=O)CC[C@@]1(C(=O)N2CCOCC2)N=C(c2ccc(OCCCO)cc2)O[C@@H]1c1ccccc1 | 1.19 | 0.426 | 0.088 | 0.435 | 1.07 | 2.16 | 1.36 | -1.79 (inactive) | 0.517 | 0.28 | 1.58 | 0.153 (inactive) | -0.0631 (inactive) | 0.248 (inactive) | 3.95 | 1.32 (inactive) | 0.32 | 0.743 | 0.274 | 0.233 |
| COC(=O)c1c(CC[C@@H](CO)NC(=O)Nc2ccc(OC)cc2)oc(C(=O)Cc2ccccc2)c1C(=O)OC | -0.211 | 0.469 | -0.0924 | 0.411 | 0.704 | 0.191 | 1.03 | -0.814 (inactive) | -0.0409 | -0.0672 | 0.477 | 1.54 (inactive) | -1.21 (inactive) | 2.23 (inactive) | 0.478 | 1.85 (inactive) | -0.0233 | 0.414 | 0.101 | -0.0252 |
| O=C(N1CCCCC1)[C@@]1(Cc2ccccc2)N=C(c2ccc(OCCCO)cc2)O[C@H]1c1ccccc1 | 0.994 | 2 | 0.103 | 0.235 | 1.58 | 1.05 | 1.02 | -3.21 (inactive) | 1.52 | -0.146 | 1.18 | -0.997 (inactive) | -2.65 (inactive) | 4.43 (inactive) | 2.99 | 0.668 (inactive) | 0.429 | 0.368 | 0.966 | 0.293 |
| CO[C@H]1O[C@H](CO)[C@@H](OC(=O)Nc2ccccc2)[C@H](OC(=O)Nc2ccccc2-c2ccccc2)[C@@H]1OC(=O)Nc1ccccc1-c1ccccc1 | -0.711 | 0.606 | -0.0141 | 0.901 | 1.49 | 1.7 | 1.31 | -0.979 (inactive) | 0.325 | -0.0346 | 1.53 | 1.17 (inactive) | -0.271 (inactive) | -0.471 (inactive) | 3.13 | 1.36 (inactive) | 0.0623 | 0.926 | 1.06 | 0.423 |
| COCCOC(=O)N1C(=O)[C@@]2(c3ccccc31)[C@H](C(=O)Nc1nc3ccccc3s1)[C@H]1C(=O)O[C@H](c3ccccc3)[C@H](c3ccccc3)N1[C@@H]2c1ccc(O)cc1 | 0.0605 | 0.202 | 0.074 | 0.823 | 1.44 | 0.57 | 1.28 | 2.8 (inactive) | 0.442 | 0.0302 | 1.53 | 3.43 (inactive) | 1.8 (inactive) | 8.35 (active) | 1.76 | 2.9 (inactive) | 0.219 | 0.565 | 1.1 | 0.254 |
| CCOC(=O)C[C@H]1[C@H](OC(=O)c2ccc(-c3ccccc3)cc2)[C@@H](NC(=O)C2CCCCC2)c2cc(OCCCO)ccc2N1C(=O)c1ccc2ccccc2n1 | 0.0371 | 0.3 | -0.0788 | 0.361 | 0.689 | 0.738 | 0.741 | -0.429 (inactive) | 0.483 | -0.226 | 1.12 | -0.778 (inactive) | -1.55 (inactive) | -0.327 (inactive) | 1.72 | 2.33 (inactive) | 0.0366 | 0.0692 | 1.1 | -0.0631 |
| CCCCCN1CC=CC23O[C@@H]4/C=C\CCC(C)OC(=O)C4[C@H]2C(=O)N(CCCO)[C@@H]3C1=O (stereo not given in full) | 0.499 | 2.09 | -0.128 | -1.37 | -1.28 | 1.57 | 1.15 | 0.356 (inactive) | -0.61 | -0.261 | -0.418 | -1.3 (inactive) | -1.58 (inactive) | -0.544 (inactive) | 0.818 | 1.77 (inactive) | -0.441 | -1.44 | -1.17 | -0.262 |
| C=C(COC)/C(=C/C[C@H](OC(C)=O)c1ccc(CO)o1)c1cnc2ccccc2c1 | -0.17 | 1.29 | -0.0316 | 0.665 | 1.4 | 0.64 | 1.01 | -0.524 (inactive) | 0.314 | -0.0024 | 1.41 | -0.342 (inactive) | -0.897 (inactive) | -1.06 (inactive) | 2.48 | 1.15 (inactive) | -0.0208 | 1.55 | 1.04 | -0.0616 |
| CN1C=C(C(=O)OCCS(C)(=O)=O)C(C(=O)OCCS(C)(=O)=O)=CC(CCCO)=CC1c1cccs1 (stereo not given) | -0.329 | 0.58 | -0.197 | 0.239 | 0.907 | -0.362 | 0.269 | -0.234 (inactive) | 0.137 | 0.0664 | 1.13 | -0.444 (inactive) | -1.22 (inactive) | -2.42 (inactive) | 0.454 | 0.261 (inactive) | 0.022 | 0.774 | 0.774 | -0.0659 |
| CCCCC(=C=CC[C@H](O)c1cccc(OCCO)c1)CCO | -0.0452 | -0.0768 | -0.0976 | -0.662 | -0.854 | 0.52 | 0.519 | 0.125 (inactive) | -0.101 | 0.0623 | -0.19 | 0.166 (inactive) | -0.486 (inactive) | -1.16 (inactive) | 1.33 | 1.11 (inactive) | -0.12 | 0.0201 | -0.498 | -0.268 |
